TMEM16A inh: inhibitors of mouse TMEM16A calcium-activated chloride channel | Q8BHY3 | HEK293 TMEM16A/YFP iodide influx fluorescence, ionomycin | normalized B-score (activity score, 25-100; higher = stronger inhibition) at 10 µM | 1.2% of 310,000 active | AID 588511;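 active = ratio plate-corrected score three or more library SD toward inhibition, starting fluorescence score within five deviations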;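 note: score derived from kinetic fluorescence span divided by baseline fluorescence per well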
TLR9-MyD88 block: TLR9-MyD88 interaction inhibition | CHO BLA complementation TLR9-MyD88, CCF4 FRET ratio | inhibition, % at 4.98 µM | 0.21% of 340,000 active;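 active = inhibition above the mean over all tested compounds plus 3 SD, cut at about 21% in these data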;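 note: 0% = DMSO only wells and 100% = clavulanate BLA inhibitor control wells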
GRK2 aptamer HTS: blocks RNA aptamer binding to human GRK2; P25098; bead flow cytometry, FAM-aptamer displacement from GRK2; inhibition of aptamer binding, % at 10 µM; 0.59% of 330,000 active;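 active = inhibition of aptamer binding above 40%, roughly 3 SD of noise, on plates passing a quality check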;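 note: median bead fluorescence of bound FAM aptamer so fluorescent compounds give negative values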
NOD2-RIPK2 inh: inhibitors of human NOD2-RIPK2 interaction | O43353 | inhibition, % at 4.98 µM | CHO BLA complementation NOD2-RIPK2, CCF4 ratio | 0.38% of 360,000 active; in the data active = inhibition above about 21%;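 note: 0% = vehicle only and 100% = reference blocker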
TLR4-MyD88 BLA: blocks binding of human TLR4 to MyD88; O00206+Q99836; 0.18% of 200,000 active; inhibition, % at 8.4 µM; AID 861; HeLa CL3-4 TLR4/MyD88 BLA complementation, FRET ratio; in the data active = inhibition above about 25%;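 note: 0% = vehicle and 100% = reference inhibitor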
ANO1 activ: activators or potentiators of mouse TMEM16A chloride channel; Q8BHY3; HEK293 TMEM16A/YFP-H148Q/I152L, iodide quench fluorescence; active compounds read low; B-score at 10 µM; 0.3% of 340,000 active;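 active = fluorescence-ratio B-score plate-corrected deviation score at least 3 library SD below zero, with starting fluorescence score within 5 deviations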;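 note: channel opened by trigger with iodide after compound preincubation; score built on the fluorescence ratio of max minus min over baseline; more negative score means more quench and so TMEM16A activation or potentiation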
TMEM16A reconf: re-confirmation of mouse TMEM16A chloride channel inhibitors | shares compounds with TMEM16A inh | HEK293 TMEM16A/YFP-H148Q, iodide quench fluorescence; ionomycin added to raise cell calcium | inhibition, % at 10 µM | 39% of 2,300 active | AID 652189;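 active = mean duplicate percent inhibition, scaled so buffer wells are 0 and the reference blocker 100, over three buffer SD above buffer mean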
HEK293 Ca mobil: calcium mobilization counter-screen hit for TMEM16A inhibitor series. shares compounds with TMEM16A inh. TMEM16A/YFP HEK293, Fluo4 calcium mobilization. calcium response (% of ionomycin), % at 10 µM. 2% of 2,300 active;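 active = duplicate-averaged calcium signal over 20% of the ionomycin maximum, relative to buffer baseline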;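 note: each well's signal is peak minus trough fluorescence divided by its pre-addition baseline; 0% = buffer wells and 100% = ionomycin wells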
YFP-HEK293 quench: counter-screen for TMEM16A inhibitors: effect in parental YFP-HEK293 cells. AID 652233. 2,300 tested, under 10 active. iodide YFP quench, ionomycin. shares compounds with TMEM16A inh. YFP ratio F(max-min)/F0 at 10 µM;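 active = yellow fluorescent protein signal ratio exceeding the buffer control mean by over 5 SD of those controls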;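 note: ratio is mean of duplicate wells from kinetic YFP trace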
ClC-1 rat inh: selectivity of TMEM16A inhibitors: inhibition of rat ClC-1 chloride channel; AID 652236; ratio percent, % at 10 µM; 2,300 tested, under 10 active; CHO ClC-1-YFP, iodide influx fluorescence quench; iodide control reads 0, buffer control 100; shares compounds with TMEM16A inh;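 active = duplicate-mean ratio percent above the mean of iodide-only control wells, which defines zero, plus 5 of their SD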;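 note: higher percent means stronger block of ClC-1 iodide influx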
Target sequence (P35524 whole entry, looked up): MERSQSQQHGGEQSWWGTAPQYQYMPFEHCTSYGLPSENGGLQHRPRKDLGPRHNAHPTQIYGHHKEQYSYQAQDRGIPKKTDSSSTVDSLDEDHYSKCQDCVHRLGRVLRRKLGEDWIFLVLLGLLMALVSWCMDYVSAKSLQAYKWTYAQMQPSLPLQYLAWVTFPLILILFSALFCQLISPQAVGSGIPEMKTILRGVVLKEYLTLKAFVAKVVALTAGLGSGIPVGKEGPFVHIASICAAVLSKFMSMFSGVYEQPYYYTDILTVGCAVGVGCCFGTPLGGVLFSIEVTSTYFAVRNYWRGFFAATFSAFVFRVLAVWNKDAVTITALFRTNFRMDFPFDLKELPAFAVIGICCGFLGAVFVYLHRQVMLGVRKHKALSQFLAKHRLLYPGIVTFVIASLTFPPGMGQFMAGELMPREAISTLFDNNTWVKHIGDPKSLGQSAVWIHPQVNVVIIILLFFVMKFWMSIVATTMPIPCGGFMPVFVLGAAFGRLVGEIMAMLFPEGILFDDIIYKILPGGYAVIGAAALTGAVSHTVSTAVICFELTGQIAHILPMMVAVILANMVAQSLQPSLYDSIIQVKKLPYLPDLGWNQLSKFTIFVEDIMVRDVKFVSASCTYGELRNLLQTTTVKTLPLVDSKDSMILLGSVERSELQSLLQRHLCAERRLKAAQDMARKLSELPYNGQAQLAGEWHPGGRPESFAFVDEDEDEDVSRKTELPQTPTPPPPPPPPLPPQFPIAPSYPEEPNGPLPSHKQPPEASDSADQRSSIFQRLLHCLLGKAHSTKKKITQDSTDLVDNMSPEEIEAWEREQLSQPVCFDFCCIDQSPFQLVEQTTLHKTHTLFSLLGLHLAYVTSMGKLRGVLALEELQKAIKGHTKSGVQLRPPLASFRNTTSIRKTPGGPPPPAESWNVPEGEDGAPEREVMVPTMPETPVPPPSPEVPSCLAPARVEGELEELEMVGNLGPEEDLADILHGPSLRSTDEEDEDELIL
The depositor's hits bear a star. Most compounds without a hit are left out; they make up all but 2.2% or so of the library.

O=C(c1cccc(C(F)(F)F)c1)N1CCC(O)(CS(=O)(=O)Cc2ccccc2)CC1 was read as TMEM16A inh 100*, TLR9-MyD88 block 0, GRK2 aptamer HTS 0, NOD2-RIPK2 inh 4, TLR4-MyD88 BLA -13, ANO1 activ inactive, TMEM16A reconf inactive, HEK293 Ca mobil inactive, YFP-HEK293 quench -1.1 and ClC-1 rat inh -3.
CC(=O)c1ccc(OCCCC(=O)N2CCN(S(=O)(=O)c3ccc(C(C)C)cc3)CC2)cc1 was read as TMEM16A inh 25*, TLR9-MyD88 block -3, GRK2 aptamer HTS 0, NOD2-RIPK2 inh 2, ANO1 activ inactive, TMEM16A reconf inactive, HEK293 Ca mobil inactive, YFP-HEK293 quench -1 and ClC-1 rat inh -12.
`COC(=O)c1c2c(nc3ccccc13)CCC2` gave TMEM16A inh inactive, TLR9-MyD88 block -2, GRK2 aptamer HTS 10, NOD2-RIPK2 inh 5, TLR4-MyD88 BLA 1 and ANO1 activ inactive.
`Nc1nc(Sc2ccc(C(F)(F)F)cc2[N+](=O)[O-])n[nH]1` gave TMEM16A inh inactive, TLR9-MyD88 block -3, GRK2 aptamer HTS 0, NOD2-RIPK2 inh 2, TLR4-MyD88 BLA -2 and ANO1 activ inactive.
Screening CCCOc1ccccc1Cn1c(=O)oc2ccc(C)cc21 returned TMEM16A inh 100*, TLR9-MyD88 block 0, GRK2 aptamer HTS 0, NOD2-RIPK2 inh -9, TLR4-MyD88 BLA -6, ANO1 activ inactive, TMEM16A reconf inactive, HEK293 Ca mobil inactive, YFP-HEK293 quench -1.1 and ClC-1 rat inh -10.
Screening O=C(Cc1ccc(Br)cc1)OCC(=O)c1ccc[nH]1 returned TLR9-MyD88 block 9, GRK2 aptamer HTS 2, NOD2-RIPK2 inh 4 and ANO1 activ inactive.
Screening CCOP(=O)(c1c(F)c(F)c(F)c(F)c1F)C(O)c1ccccc1 (centres undefined) returned TMEM16A inh 25*, TLR9-MyD88 block -22, GRK2 aptamer HTS 0, NOD2-RIPK2 inh -1, TLR4-MyD88 BLA 7, ANO1 activ inactive, TMEM16A reconf 31%*, HEK293 Ca mobil inactive, YFP-HEK293 quench -0.98 and ClC-1 rat inh -10.
`CC(C)c1ccc(C(C)NC(=S)NC2CCCCC2)cc1` (centres undefined) gave TMEM16A inh 25*, TLR9-MyD88 block -3, GRK2 aptamer HTS 2, NOD2-RIPK2 inh -3, ANO1 activ inactive, TMEM16A reconf 26%*, HEK293 Ca mobil inactive, YFP-HEK293 quench -1 and ClC-1 rat inh -2.
For N#Cc1ccc(-c2nc3ccc(Br)cn3c2Cc2ccccc2)cc1 the results were TLR9-MyD88 block -2 and NOD2-RIPK2 inh 3.
`COc1ccc(NC(=O)COc2ccccc2C)cc1S(=O)(=O)N1CCCCC1` gave TMEM16A inh inactive, TLR9-MyD88 block 11, GRK2 aptamer HTS 2, NOD2-RIPK2 inh -7 and ANO1 activ inactive.
`CCn1cc(C(=O)NC(C)C23CC4CC(CC(C4)C2)C3)cn1` (centres undefined) gave TMEM16A inh inactive, TLR9-MyD88 block -6, GRK2 aptamer HTS 1, NOD2-RIPK2 inh -8, TLR4-MyD88 BLA -8 and ANO1 activ inactive.
Screening CCOC(=O)c1c(C)nc2sc(C(=O)Nc3ccc(OC)cc3)c(N)c2c1-c1ccc(OC)cc1 returned TMEM16A inh inactive, TLR9-MyD88 block 4, GRK2 aptamer HTS 0, NOD2-RIPK2 inh 1, TLR4-MyD88 BLA -12 and ANO1 activ inactive.
NS(=O)(=O)c1ccc(CNC(=S)NCc2ccc(F)cc2)cc1 was read as TMEM16A inh inactive, TLR9-MyD88 block -1, GRK2 aptamer HTS 0, NOD2-RIPK2 inh -4 and ANO1 activ inactive.
Screening O=C(N/N=C/c1ccc(O)cc1)c1ccc(COc2cc(Cl)ccc2Cl)o1 returned TMEM16A inh 25*, TLR9-MyD88 block -1, GRK2 aptamer HTS 1, NOD2-RIPK2 inh 6, TLR4-MyD88 BLA 4, ANO1 activ -5.6*, TMEM16A reconf inactive, HEK293 Ca mobil inactive, YFP-HEK293 quench -0.94 and ClC-1 rat inh -12.
`COc1cc(O)cc2c1[C@@H]1Oc3c(ccc(O)c3CC=C(C)C)[C@@H]1CO2` gave TMEM16A inh 25*, TLR9-MyD88 block -4, GRK2 aptamer HTS 0, NOD2-RIPK2 inh -5, ANO1 activ inactive, TMEM16A reconf 30%*, HEK293 Ca mobil inactive, YFP-HEK293 quench -0.96 and ClC-1 rat inh -10.
Screening CC(=O)Nc1cccc(-c2ccnc3c2CC(C(=O)Nc2ccc(Cl)cc2)O3)c1 (centres undefined) returned NOD2-RIPK2 inh 5.
Screening CCc1c(C)nc2nc(SCc3ccccc3Cl)[nH]n2c1=O returned TMEM16A inh 100*, TLR9-MyD88 block 4, GRK2 aptamer HTS 0, NOD2-RIPK2 inh -4, ANO1 activ inactive, TMEM16A reconf 26%*, HEK293 Ca mobil 34%*, YFP-HEK293 quench -1 and ClC-1 rat inh -29.
Screening Cn1nc(C(C)(C)C)cc1C(=O)N1CCCC(c2cc(C(=O)NCc3ccccc3)no2)C1 (centres undefined) returned NOD2-RIPK2 inh 3.
Screening CN(c1cccc(NC(=O)CSc2ccc(Cl)cc2)c1)S(C)(=O)=O returned TMEM16A inh 100*, TLR9-MyD88 block 8, GRK2 aptamer HTS 1, NOD2-RIPK2 inh 1, TLR4-MyD88 BLA -6, ANO1 activ inactive, TMEM16A reconf 28%*, HEK293 Ca mobil inactive, YFP-HEK293 quench -0.97 and ClC-1 rat inh -4.

Assay outcomes as filed in PubChem.
